Reference: PubChem BioAssay AID488789 (Broad Institute, 2010)
Results with a measured potency or affinity are listed apart. Inconclusive results are not listed. The source made the active and inactive calls.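 The calls were made as follows: active = samples whose fitted half-maximal inhibition concentration is no more than ten times the top valid dose tested; inconclusive = flat response between -70 and -30, or invalid curve fit; inactive = flat within 30 of zero, potency above limit, or signal rising.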

target: Trypsin (Sus scrofa) (UniProt P00761); assay: trypsin protease activity blockade – biochemical, quenched peptide fluorescence, cherry-pick, selectivity assay for Rce1 protease inhibitor project, dose response (AID 488789); conditions: porcine trypsin, quenched peptide cleavage fluorescence; series mostly up to 10 µM;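 also: more negative means stronger trypsin inhibition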
Sequence (P00761 whole entry, looked up): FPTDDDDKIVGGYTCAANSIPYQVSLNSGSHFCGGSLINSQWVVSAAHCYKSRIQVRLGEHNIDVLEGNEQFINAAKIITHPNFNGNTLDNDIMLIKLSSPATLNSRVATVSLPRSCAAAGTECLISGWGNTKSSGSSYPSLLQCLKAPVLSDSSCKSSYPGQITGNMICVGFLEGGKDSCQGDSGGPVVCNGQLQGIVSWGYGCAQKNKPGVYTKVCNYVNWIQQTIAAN

outcome, inactive:
CCOc1ccc2[nH]c(=O)c(CN(CCN3CCOCC3)Cc3nnnn3C(C)(C)CC)cc2c1
CCOC(=O)c1c(NC(=O)COc2ccccc2F)sc2c1CC(C)(C)NC2(C)C
Cc1cccc(NS(=O)(=O)c2ccc(C)c(C(=O)OCC(=O)Nc3cc(C)on3)c2)c1
COc1ccc(-c2cn3ccccc3n2)cc1[N+](=O)[O-]
COc1cc(OC)cc(-c2ncc3ccccn23)c1
CC(=O)c1c(O)cc(O)c(C(C)=O)c1O
CCCCOc1ccc(Cc2c(COCC)[nH]c(=S)[nH]c2=O)cc1
CCC(=O)Nc1cc(-c2nn(CC(=O)N3CCCCC3)c(=O)c3ccccc23)ccc1N1CCOCC1
O=C(Nc1cc(S(=O)(=O)N2CCOCC2)ccc1N1CCCC1)c1cnccn1
COC(=O)C1CCCN1S(=O)(=O)c1ccc2ccccc2c1 (stereo not drawn)
COc1cccc(C(=O)Nc2nnc(SCC(=O)NC3CCCC3)s2)c1
COc1ccc(NS(=O)(=O)c2ccc3oc(=O)c4[nH]c(=O)c(=O)n(C)c4c3c2)cc1
O=C(CCNS(=O)(=O)c1ccc2[nH]c(=O)oc2c1)NCc1ccccc1
O=C(Nc1sc2c(c1C(=O)c1ccc(Cl)cc1)CCCC2)c1cccnc1
NC(=O)[C@H]1CC2(CC(c3cccc(NC(=O)COc4ccc(Cl)cc4)c3)=NO2)CN1C(=O)C(c1ccccc1)c1ccccc1 (stereo partly drawn)
CC1(C)CC2CC(C)(CN2S(=O)(=O)c2ccc(N)cc2)C1 (stereo not drawn)
O=c1c(-c2ccccc2)c(O)c2ccccc2n1-c1ccccc1
COc1ccc(Cl)cc1C(=O)Nc1ccc2c(c1)OCO2
Cc1ccc(Nc2nc(-c3ccc(S(=O)(=O)N4CCOCC4)cc3)cs2)cc1Cl
COc1cc2c(cc1OC)C(C)N(C(=O)CCNC(=O)c1ccccc1)CC2 (stereo not drawn)
O=C(O)c1ccc(N/N=C/c2ccc(-c3ccccc3Cl)o2)cc1
CCOC(=O)C1=C(C)OC(N)=C(C#N)C1c1cc2c(cc1[N+](=O)[O-])OCO2 (stereo not drawn)
O=C(Nc1cccc2ncccc12)c1cccnc1
O=C1C(=O)N(C/C=C/c2ccccc2)c2ccccc21
COc1ccc(C)cc1NC(=O)CN1C(=O)COc2ccc(S(=O)(=O)N3CCOCC3)cc21
COc1ccc([N+](=O)[O-])cc1CSc1ccccn1
CNC(=S)N/N=C/c1cn(Cc2c(F)cccc2Cl)c2ccccc12
Cc1cc(N)c2cc(NC(=O)/C=C/c3ccccc3Cl)ccc2n1
CC1=NN(c2ccccc2)C(=O)/C1=C\c1ccc(Br)s1
CCOc1ccccc1CNC(=O)c1cc2occc2n1C
Cc1ccc(NC(=O)CCc2ccc(S(=O)(=O)NC3CCCCC3)cc2)cc1
O=C(c1cn(-c2ccccc2)nc1-c1cccs1)N1CCN(c2ccccn2)CC1
O=C(c1cnc(Cl)c(Cl)c1)N1CCC(Cc2ccccc2)CC1
COCc1cc(C)n(CC(=O)NCc2ccccc2)c(=O)c1C#N
COC(=O)c1sccc1NC(=O)CSc1nnnn1-c1ccccc1C
CC(=O)Nc1ccc(Cl)cc1C1COC(=O)C1=N (stereo not drawn)
Cc1ccc(C(=O)N/C(=C/c2ccco2)C(=O)Nc2cccc(C(=O)O)c2)cc1
CCCN(CCC)CCNC(=O)c1cc2c(-c3ccc(Cl)cc3)nn(C)c2s1
